# Screening results (PubChem BioAssay)
# A selection: hits, their analogues and other compounds. The true share with any hit is near 3.6%.
# GALC G270D up – A Novel Cell-Based Assay to Identify Small Molecules for B -Galactocerebrosidase | 145M-Twi-hGALC-G270D cells (Twitcher mouse brain line with human GALC G270D), HMU-beta-Gal fluorescence, 48 h | Potency, µM (doses to about 57.5 µM), actives largely listed as activators | 45,000 compounds, 0.1% hits | AID 1159614, 2016; further: potency means the concentration at half of the fitted maximal effect; 0% is about no effect; nearly all actives have a fitted effect of over 65% in size
# Target sequence (P54803 whole entry G286D): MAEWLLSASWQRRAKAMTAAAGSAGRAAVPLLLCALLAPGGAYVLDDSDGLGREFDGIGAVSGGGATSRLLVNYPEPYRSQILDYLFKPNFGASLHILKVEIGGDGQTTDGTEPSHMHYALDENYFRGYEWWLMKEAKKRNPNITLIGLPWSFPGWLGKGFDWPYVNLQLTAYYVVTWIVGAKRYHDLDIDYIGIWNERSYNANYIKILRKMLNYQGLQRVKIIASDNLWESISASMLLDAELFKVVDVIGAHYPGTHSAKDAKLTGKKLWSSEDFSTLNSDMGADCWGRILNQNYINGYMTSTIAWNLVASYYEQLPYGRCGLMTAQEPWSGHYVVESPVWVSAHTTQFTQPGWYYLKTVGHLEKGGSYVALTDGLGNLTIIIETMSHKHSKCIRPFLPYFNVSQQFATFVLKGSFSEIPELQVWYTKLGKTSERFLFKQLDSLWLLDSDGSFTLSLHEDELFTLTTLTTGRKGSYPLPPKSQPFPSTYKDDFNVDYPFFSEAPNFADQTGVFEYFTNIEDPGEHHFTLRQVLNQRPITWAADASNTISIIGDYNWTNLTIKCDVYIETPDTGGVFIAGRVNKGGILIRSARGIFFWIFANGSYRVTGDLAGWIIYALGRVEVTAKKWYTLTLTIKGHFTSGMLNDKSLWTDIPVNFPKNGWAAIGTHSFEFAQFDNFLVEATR
#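 Brain-derived Twitcher mouse 145M-Twi cells stably expressing human GALC-G270D or wild-type GALC, treated live, then residual GALC activity read by fluorescence of HMU-b-Gal substrate (0.1 mM final) in citrate-phosphate buffer pH 5.2 with sodium taurocholate. Signal increase indicates enhancement.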
# PMP22 txn – Cell-based coincidence reporter assay to measure PMP22 gene transcription in S16 Pmp22-F2sN cells - Primary screen | S16 Pmp22-F2sN Schwann cells, FLuc/NLuc coincidence luminescence, 24 h | Potency, µM (series often up to 57.5 µM), without a hit: top-dose activity change, negative = inhibition, most hits filed as inhibitors | 43,000 compounds, 2% hits; active means clear falling dose curves in both reporters; inconclusive means both reporters move, but less clearly or upward; inactive means either reporter flat; the % is the NLuc reporter signal; further: potency means the concentration at half of the fitted maximal effect; on the % scale 0 is the no-effect control and ±100 the full control effect
#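 qHTS, 1536-well. Cells seeded, compounds added by pin tool, 24 h 37C. Nano-Glo reagent 1 (lysis/FLuc), 10 min RT, read; Stop&Glo, 10 min RT, read NLuc.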
# S16 viability – Cell viability qHTS assay in S16 Pmp22-F2sN cells. S16 Pmp22-F2sN Schwann cells viability, CellTiter-Glo, 24 h. Potency, µM (top dose mostly 57.5 µM), for the others: at the top dose activity change, negative = cytotoxicity, hits mostly cytotoxic. 43,000 compounds, 0.48% hits. AID 1508642, 2021; further: potency means the concentration at half of the fitted maximal effect; on the % scale 0 is the no-effect control and ±100 the full control effect; nearly all actives have a fitted effect of over 65% in size
#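 S16 Pmp22-F2sN Schwann cells (500-1,000/well) in phenol-red-free DMEM with 10% FBS received 23 nL compound by pin tool for 24 h at 37 °C. Viability was then read as CellTiter-Glo luminescence after 15 min at room temperature.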
# NTMT1 inh – Primary qHTS for Inhibitors of N-terminal methyltransferase 1 (NTMT1): MTaseGlo Assay; Potency, µM (top dose mostly 114 µM), for the others: top-dose activity change, negative = inhibition, actives largely listed as inhibitors; N-terminal Xaa-Pro-Lys N-methyltransferase 1 (Homo sapiens), Q9BV86; NTMT1 MTase-Glo SAH luminescence, purified enzyme; 59,000 compounds, 2.5% hits;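 further: potency means the concentration at half of the fitted maximal effect; plate controls were DMSO vehicle for no effect and no enzyme for full effect; nearly all actives have a fitted effect of over 65% in size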
# SKOV3 invasion – Primary qHTS assay for Inhibitors of ovarian cancer metastasis using an organotypic tumor microenvironment (TME) model; SKOV3ip1-GFP adhesion/invasion on 3D omental model, fluorescence; Potency, µM (doses to about 45.8 µM), without a hit: at the top dose activity change, negative = inhibition, usual class: inhibitors; 46,000 compounds, 0.1% hits;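 further: potency means the concentration at half of the fitted maximal effect; plate controls were DMSO wells for no effect and tomatine positive control wells for full effect; nearly all actives have a fitted effect of over 65% in size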
#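 Adhesion/invasion was scored as fixed GFP-labeled SKOV3ip1 cell counts (488/509 nm), normalized to DMSO and tomatine controls. Cancer cells in serum-free medium, with four compound doses (0.36-46 umol/L), sat 2 hr at RT then 16 hr at 37 C on a 48 hr fibroblast/mesothelial/ECM culture.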
# pS6 MEF inh – Acumen qHTS Assay for Inhibitors of the mTORC1 Signaling Pathway in MEF (Tsc2-/-, p53-/-) Cells: Sytravon | Potency, µM (highest dose often 38.3 µM), for the others: at the highest dose activity change, negative = inhibition, most hits filed as inhibitors | Tsc2-/- p53-/- MEF, phospho-rpS6 immunofluorescence/PI, 24 h | 44,000 compounds, 0.78% hits | AID 493208, 2011;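 further: potency means the concentration at half of the fitted maximal effect; plate controls were DMSO for no effect and rapamycin for full effect; nearly all actives have a fitted effect of over 50% in size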
#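 Read-out: phospho-S6 Alexa-488 intensity over PI intensity per well, scored as % active cells using thresholds from rapamycin (7.5 nM) and DMSO controls. Tsc2-/-, p53-/- MEFs exposed to compound for 24 h; PI cell count recorded as viability.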
# NLuc saturating – Biochemical NLuc saturation counterscreen for small molecule modulators of PMP22 gene expression - Nano-Glo assay; Potency, µM (titrated, usually from 57.5 µM), inactives show top-dose activity change, negative = inhibition, most hits filed as inhibitors; Secreted NLuc enzyme (filtered S16 cell medium), Nano-Glo luminescence; 690 compounds, 4% hits; shares compounds with PMP22 txn; AID 1508638, 2021; further: potency means the concentration at half of the fitted maximal effect; on the % scale 0 is the no-effect control and ±100 the full control effect
# NLuc Km counter – Biochemical coelenterazine-based NLuc counterscreen for small molecule modulators of PMP22 gene expression - Km assay | shares compounds with PMP22 txn | secreted NLuc enzyme, coelenterazine luminescence, Km conditions | Potency, µM (series often up to 57.5 µM), without a hit: at the highest dose activity change, negative = inhibition, actives largely listed as inhibitors | 690 compounds, 5% hits; further: potency means the concentration at half of the fitted maximal effect; on the % scale 0 is the no-effect control and ±100 the full control effect
# FLuc ctr PMP22 – Biochemical FLuc counterscreen for small molecule modulators of PMP22 gene expression. shares compounds with PMP22 txn. purified P. pyralis FLuc, luminescence, 10 min. Potency, µM (series often up to 57.5 µM), for inactives: at the highest dose activity, negative = inhibition, most hits filed as inhibitors. 690 tested, under 10 active. AID 1508640, 2021; further: % of control where 0% means no effect
# S16 viab conf – Cell viability qHTS assay in S16 Pmp22-F2sN cells - Confirmatory screen; S16 Schwann cells viability, CellTiter-Glo ATP luminescence, 24 h; 690 compounds, 7% hits; shares compounds with PMP22 txn; AID 1508641, 2021; Potency, µM (highest dose often 57.5 µM), without a hit: at the highest dose activity change, negative = viability loss, actives largely listed as cytotoxic; further: potency means the concentration at half of the fitted maximal effect; on the % scale 0 is the no-effect control and ±100 the full control effect
# PMP22 txn conf – Cell-based coincidence reporter assay to measure PMP22 gene transcription in S16 Pmp22-F2sN cells - Confirmatory screen | shares compounds with PMP22 txn | S16 Schwann cells Pmp22-F2sN, dual luciferase, 24 h | Potency, µM (top dose mostly 57.5 µM), inactives show at the top dose activity change, negative = inhibition, most hits filed as inhibitors | 690 compounds, 22% hits; active means clear falling dose curves in both reporters; inconclusive means both reporters move, but less clearly or upward; inactive means either reporter flat; the % is the FLuc reporter signal; further: potency means the concentration at half of the fitted maximal effect
# PMP22 HiBiT cnf – Cell-based HiBiT reporter assay to measure PMP22 protein expression in S16 Pmp22-HiBiT cells - Confirmatory screen; shares compounds with PMP22 txn; S16 Schwann cells Pmp22-HiBiT, luminescence, 48 h; Potency, µM (series often up to 27.9 µM), inactives show at the highest dose activity change, negative = inhibition, usual class: inhibitors; 95 tested, under 10 active
# An asterisk follows results filed as active; i = inactive; ? = inconclusive; nt = no result given; [ ] = another dose, or the depositor's remark. Unless noted, the call rests on the fitted dose curve; in most records, active means well fitted curve in the direction sought with a large enough effect; inconclusive means small, poorly fitted or top-dose-only effect, or another doubt; inactive means no such curve, though single readings can be large; an effect the other way counts as inactive or inconclusive.
SMILES,GALC G270D up,PMP22 txn,S16 viability,NTMT1 inh,SKOV3 invasion,pS6 MEF inh,NLuc saturating,NLuc Km counter,FLuc ctr PMP22,S16 viab conf,PMP22 txn conf,others
NC(Cc1c[nH]c2ccccc12)C(=O)NC(CCC(=O)O)C(=O)O (stereo not given),nt,nt,nt,2%[57.5 µM],nt,nt,nt,nt,nt,nt,nt,
Cc1cc(C)cc(NC(=O)N2CCN3CCCCC3C2)c1 (stereo not given),i,2%,0%,-7%,7%,0%,nt,nt,nt,nt,nt,
COC(=O)Nc1sc2c(c1-c1nc3ccccc3s1)CCNC2,nt,nt,nt,17%,nt,nt,nt,nt,nt,nt,nt,
COCCCNC(=O)c1ccc(Cn2c(=O)c3ccccc3n(Cc3ccc(Cl)cc3)c2=O)cc1,i,11µM*,?,-5%,i,6%,?,?,1%,-24%,-41%,
O=C(Nc1nc(Nc2cc(F)cc(F)c2)nc(NC2CCCC2)n1)OCc1ccccc1,nt,nt,nt,2%[57.5 µM],nt,nt,nt,nt,nt,nt,nt,
Cc1cc2c(s1)c1cnn(Cc3ccc4ccccc4c3)c(=O)c1n2C,nt,nt,nt,-1%,nt,nt,nt,nt,nt,nt,nt,
Cc1oc(-c2cccc(Cl)c2)nc1CN1CCC(C(=O)NCCCN2CCN(c3cccc(Cl)c3)CC2)CC1,i,12µM*,?,-26%,1%,0%,?,?,4%,27µM*,?,
O=C(NCCc1ccc(Cl)cc1)C(=O)NCC(c1ccco1)S(=O)(=O)c1cccs1 (stereo not given),i,?,-11%,3%,i,-6%,nt,nt,nt,nt,nt,
COc1ccc(Cl)cc1NC(=O)Cn1c(=O)n(-c2ccc(C)cc2)c(=O)c2ccc(C(=O)NCc3ccccc3Cl)cc21,i,10µM*,12%,-6%,5%,1%,-7%,-10%,4%,31µM*,11µM*,
CCc1nn2c(=O)cc(COC(=O)c3ccccc3NC(=O)COc3ccccc3C)nc2s1,i,-29%,40%,6%,-38%,0%,nt,nt,nt,nt,nt,
Cc1ncsc1-c1ccc([C@H](C)NC(=O)[C@@H]2C[C@@H](O)CN2C(=O)[C@@H](NC(=O)COCCCOCCNC(=O)C[C@@H]2N=C(c3ccc(Cl)cc3)c3c(sc(C)c3C)-n3c(C)nnc32)C(C)(C)C)cc1,nt,nt,nt,13%,nt,nt,nt,nt,nt,nt,nt,
CCOC(=O)c1ccccc1NC(=O)N1CCc2c(sc(C)c2CC)C1c1ccccc1 (stereo not given),i,?,4%,25%,-1%,22%,nt,nt,nt,nt,nt,
CCS(=O)(=O)c1ncc(Cl)c(C(=O)Nc2c(C(=O)c3ccc(C)cc3)oc3ccccc23)n1,i,2.1µM*,?,?,-9%,-5%,-7%,?,2%,?,9.3µM*,PMP22 HiBiT cnf=-24%
Cc1nnc(NC(=O)c2ccccc2)s1,i,4%,-12%,-2%,1%,0%,nt,nt,nt,nt,nt,
N#C/C(=C/c1cn(Cc2ccccc2Cl)c2ccccc12)C(=O)Nc1cccc(Cl)c1,i,-26%,-3%,?,10%,4%,nt,nt,nt,nt,nt,
CCC(C)NC(=O)c1cn(CC)c2ccc(S(=O)(=O)N3CCc4ccccc4C3)cc2c1=O (stereo not given),i,17µM*,-20%,-14%,i,1%,-5%,5%,4%,-23%,-41%,
Cc1c2cnn(CC(=O)NCc3ccccc3)c(=O)c2c(C)n1Cc1cccc(Cl)c1,i,13µM*,-13%,5%,0%,?,-12%,-1%,-4%,-10%,?,
O=C(NCCc1ccccc1)c1c[nH]c2ccc(S(=O)(=O)Nc3ccccc3F)cc2c1=O,i,?,-7%,-2%,1%,-9%,-22%,-18%,-14%,-17%,-10%,
O=S(=O)(NCC(c1ccco1)S(=O)(=O)c1cccs1)c1ccc(Cl)cc1 (stereo not given),i,15µM*,-14%,10%,-26%,18µM*,?,?,-6%,8%,7.6µM*,PMP22 HiBiT cnf=-26%
Cc1c(C(=O)OC2CCCCC2)[nH]c2c1C(=O)CC(c1ccccc1)C2 (stereo not given),i,13µM*,3%,10%,-6%,-18%,-4%,1%,0%,-10%,?,
